# Values joined by “and” are separate entries in the source; they are usually repeats but may differ in a detail not shown here. Identical values can stand only once. Results filed as inconclusive are left out. More than one record can exist for a structure, and the calls need not agree. Active and inactive are the calls of the source. How the source made its calls, unless noted: active means hit-call score of the fitted dose curve at least 0.9, where 1 is the maximum; inactive means score below 0.9.
# How the values were obtained:
# [1] = ATG_NFI_CIS: Attagene CIS-FACTORIAL HepG2 Assay for human Nuclear Factor I (NFI) (AID 2282989); conditions: HepG2 cis-regulatory reporter, NFI response element transcription; actives raise or lower the signal
# Procedure, shortened: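 Multiplexed cis-reporter system in human HepG2 cells reports native TF activity as reporter mRNA induction 24 h post-dose. Fragments labelled with 6-FAM, HpaI-digested and resolved by capillary electrophoresis; activity fitted both directions versus DMSO.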
# [2] = molecular target: Myc proto-oncogene protein (Homo sapiens) (UniProt P01106); assay: ATG_Myc_CIS: Attagene CIS-FACTORIAL HepG2 Assay for human Myelocytomatosis (Myc) Proto-Oncogene Transcription Factor (AID 2282990); conditions: HepG2, Attagene cis-reporter transcription factor activity; actives raise or lower the signal
# Myc proto-oncogene protein (Homo sapiens), sequence (P01106 whole entry, looked up): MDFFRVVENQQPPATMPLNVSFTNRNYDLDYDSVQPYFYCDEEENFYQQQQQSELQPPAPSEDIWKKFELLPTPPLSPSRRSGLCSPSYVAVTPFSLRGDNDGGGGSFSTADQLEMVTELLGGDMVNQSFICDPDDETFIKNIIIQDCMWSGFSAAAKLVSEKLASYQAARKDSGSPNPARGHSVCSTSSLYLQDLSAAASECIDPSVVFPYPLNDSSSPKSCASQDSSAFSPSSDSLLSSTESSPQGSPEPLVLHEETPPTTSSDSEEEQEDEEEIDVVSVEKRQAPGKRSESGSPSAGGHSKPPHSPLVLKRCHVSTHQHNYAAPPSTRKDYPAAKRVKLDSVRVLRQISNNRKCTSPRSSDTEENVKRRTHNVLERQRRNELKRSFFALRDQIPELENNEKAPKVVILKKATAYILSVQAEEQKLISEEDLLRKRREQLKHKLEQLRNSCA
# Procedure, shortened: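 HepG2 cells transiently transfected with multiple cis-promoter-driven reporter transcription units, so endogenous TF activity is read. After 24 h compound exposure, reporter mRNA was quantified by RT-PCR, 6-FAM labelling, HpaI digestion and capillary electrophoresis; bidirectional fit versus DMSO.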
# [3] = ATG_NF_kB_CIS: Attagene CIS-FACTORIAL HepG2 Assay for human Nuclear Factor Kappa B (NF-kB) (AID 2282991); conditions: HepG2 Attagene cis-factorial NF-kB reporter mRNA; actives raise or lower the signal
# Procedure, shortened: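 Read-out: reporter transcript levels quantified by RT-PCR plus capillary electrophoresis of 6-FAM-labelled, HpaI-cut fragments. Transfected HepG2 cells, 24 h compound exposure, endogenous NF-kB-driven cis element; gain or loss scored versus DMSO.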
# [4] = ATG_NRF2_ARE_CIS: Attagene CIS-FACTORIAL HepG2 Assay for human Nuclear Factor Erythroid 2 Related Factor 2 (NFR2) response to Antioxidant Response Elements (ARE) (AID 2282992); conditions: HepG2 Attagene ARE/NRF2 reporter, transcription factor activity; actives raise or lower the signal;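 on AC50: reporter mRNA level measured by RT-PCR and capillary electrophoresis fluorescence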
# Procedure, shortened: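 Readout: reporter mRNA quantified by RT-PCR plus FAM-labelled primer extension, HpaI digestion and capillary electrophoresis, 24 h after dosing transfected HepG2 cells. Gain or loss of signal is fitted bidirectionally against DMSO baseline.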
# [5] = ATG_Oct_MLP_CIS: Attagene CIS-FACTORIAL HepG2 Assay for human Octamer-Binding Transcription Factor (Oct) (AID 2282993); conditions: HepG2 Attagene cis-factorial Oct reporter, mRNA; actives raise or lower the signal
# Procedure, shortened: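 After 24 h compound exposure, transfected HepG2 cells were lysed for total RNA; reporter-specific cDNA was PCR-amplified, fluorescently labelled and sized by capillary electrophoresis. Bidirectional curve fitting used DMSO as baseline.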
# [6] = BSK_3C_TissueFactor: BioMAP Diversity Plus: 3C Assay for Tissue Factor Biomarker Activity (AID 2282997); conditions: BioMAP 3C HUVEC, tissue factor biomarker readout; actives raise or lower the signal
# Procedure, shortened: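 HUVEC, 3C system, 24 h post-dose; Tissue Factor by ELISA; bidirectional fit vs DMSO baseline.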
# [7] = BSK_3C_uPAR: BioMAP Diversity Plus: 3C Assay for Urokinase-type plasminogen activator receptor (uPAR) Biomarker Activity (AID 2282998); conditions: BioMAP 3C HUVEC, uPAR biomarker ELISA; actives raise or lower the signal
# Procedure, shortened: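 Values derive from bidirectional curve fitting relative to DMSO, which served as baseline of activity. uPAR was measured by ELISA in human umbilical vein endothelial primary cultures 24 h after compound addition.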
# [8] = BSK_3C_VCAM1: BioMAP Diversity Plus: 3C Assay for Vascular cell adhesion molecule 1 (VCAM1) Biomarker Activity (AID 2282999); conditions: BioMAP 3C HUVEC, VCAM1 ELISA, cytokine-stimulated; actives raise or lower the signal
# Procedure, shortened: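 Vascular primary endothelium (human umbilical vein) was exposed to chemicals and assayed 24 h later. VCAM-1 levels came from ELISA, with DMSO serving as baseline for bidirectional fitting.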
# [9] = BSK_4H_Eotaxin3: BioMAP Diversity Plus: 4H Assay for Eotaxin 3 Biomarker Activity (AID 2283000); conditions: primary human endothelial cells (HUVEC); actives raise or lower the signal;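 further: CCL26 protein level quantified by ELISA in parallel with SRB cytotoxicity check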
# Procedure, shortened: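 Readout is Eotaxin-3 (CCL26) level by ELISA in primary human umbilical vein endothelial cells harvested 24 h after chemical exposure; activity fitted in both directions against DMSO control.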
# [10] = molecular target: human Peroxisome Proliferator-activated Receptor alpha (PPARa), PPARA (gene 5465) (UniProt Q07869); assay: ATG_PPARa_TRANS: Attagene TRANS-FACTORIAL HepG2 Assay for human Peroxisome Proliferator-activated Receptor alpha (PPARa) (AID 2283001; active means hit-call score of the fitted dose curve at least 0.9, where 1 is the maximum;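 on AC50: potency for gain of reporter signal over DMSO so agonist or activator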)
# human Peroxisome Proliferator-activated Receptor alpha (PPARa), PPARA (gene 5465), sequence (Q07869 whole entry, looked up): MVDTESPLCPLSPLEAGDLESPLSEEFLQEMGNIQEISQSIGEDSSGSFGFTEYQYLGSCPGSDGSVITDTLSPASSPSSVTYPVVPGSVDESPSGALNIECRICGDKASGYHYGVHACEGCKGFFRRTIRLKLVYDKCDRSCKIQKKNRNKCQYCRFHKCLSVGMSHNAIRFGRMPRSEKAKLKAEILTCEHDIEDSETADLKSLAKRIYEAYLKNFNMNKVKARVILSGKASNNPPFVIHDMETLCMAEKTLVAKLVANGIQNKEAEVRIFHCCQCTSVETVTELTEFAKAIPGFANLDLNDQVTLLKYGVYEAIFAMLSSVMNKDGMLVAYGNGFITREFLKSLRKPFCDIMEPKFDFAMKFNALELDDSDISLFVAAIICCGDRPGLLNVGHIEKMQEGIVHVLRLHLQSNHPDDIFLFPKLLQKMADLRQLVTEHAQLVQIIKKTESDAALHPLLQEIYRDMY
# Procedure, shortened: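 Cells (HepG2) are transfected with multiple reporter transcription units, exposed to chemical for 24 h, then total RNA is reverse-transcribed and amplified. Labelled products are quantified by capillary electrophoresis; induction is referenced to DMSO.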
# [11] = molecular target: human Peroxisome Proliferator-activated Receptor delta (PPARd), PPARD (gene 5467) (UniProt Q03181); assay: ATG_PPARd_TRANS: Attagene TRANS-FACTORIAL HepG2 Assay for human Peroxisome Proliferator-activated Receptor delta (PPARd) (AID 2283002; active means hit-call score of the fitted dose curve at least 0.9, where 1 is the maximum)
# human Peroxisome Proliferator-activated Receptor delta (PPARd), PPARD (gene 5467), sequence (Q03181 whole entry, looked up, the tested form may be a part): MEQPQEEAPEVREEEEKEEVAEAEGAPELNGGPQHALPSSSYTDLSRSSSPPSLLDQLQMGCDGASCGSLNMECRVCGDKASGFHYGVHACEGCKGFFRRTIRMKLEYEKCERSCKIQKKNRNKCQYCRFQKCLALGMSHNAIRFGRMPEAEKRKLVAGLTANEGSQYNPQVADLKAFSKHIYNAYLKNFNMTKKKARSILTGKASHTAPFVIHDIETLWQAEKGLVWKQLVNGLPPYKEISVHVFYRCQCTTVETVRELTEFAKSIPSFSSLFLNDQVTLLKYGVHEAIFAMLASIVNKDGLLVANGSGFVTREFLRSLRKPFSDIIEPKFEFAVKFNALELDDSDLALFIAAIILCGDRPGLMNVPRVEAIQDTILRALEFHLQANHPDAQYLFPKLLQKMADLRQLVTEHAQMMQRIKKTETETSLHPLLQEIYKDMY
# Procedure, shortened: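 HepG2 cells transiently transfected with multiplexed GAL4-UAS reporter units and exogenous chimeric NR-Gal4 proteins; 24 h compound exposure. Reporter mRNA measured by RT-PCR, 6-FAM labelling, HpaI digestion and capillary electrophoresis; gain of signal versus DMSO.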
# [12] = read-out: Intercellular Adhesion Molecule 1 (ICAM1), ICAM1 (gene 3383); assay: BSK_3C_ICAM1: BioMAP Diversity Plus: 3C Assay for Intercellular Adhesion Molecule 1 (ICAM1) Biomarker Activity (AID 2283003); conditions: primary human endothelial cells (HUVEC); actives raise or lower the signal
# Procedure, shortened: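 Chemicals are dosed onto primary human umbilical vein endothelium (3C system). After 24 h, ICAM-1 is measured by ELISA, and responses are fitted bidirectionally relative to DMSO.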
# [13] = molecular target: human Retinoic Acid Receptor beta (RARb), RARB (gene 5915) (UniProt P10826); assay: ATG_RARb_TRANS: Attagene TRANS-FACTORIAL HepG2 Assay for human Retinoic Acid Receptor beta (AID 2283004; active means hit-call score of the fitted dose curve at least 0.9, where 1 is the maximum)
# human Retinoic Acid Receptor beta (RARb), RARB (gene 5915), sequence (P10826 whole entry, looked up, the tested form may be a part): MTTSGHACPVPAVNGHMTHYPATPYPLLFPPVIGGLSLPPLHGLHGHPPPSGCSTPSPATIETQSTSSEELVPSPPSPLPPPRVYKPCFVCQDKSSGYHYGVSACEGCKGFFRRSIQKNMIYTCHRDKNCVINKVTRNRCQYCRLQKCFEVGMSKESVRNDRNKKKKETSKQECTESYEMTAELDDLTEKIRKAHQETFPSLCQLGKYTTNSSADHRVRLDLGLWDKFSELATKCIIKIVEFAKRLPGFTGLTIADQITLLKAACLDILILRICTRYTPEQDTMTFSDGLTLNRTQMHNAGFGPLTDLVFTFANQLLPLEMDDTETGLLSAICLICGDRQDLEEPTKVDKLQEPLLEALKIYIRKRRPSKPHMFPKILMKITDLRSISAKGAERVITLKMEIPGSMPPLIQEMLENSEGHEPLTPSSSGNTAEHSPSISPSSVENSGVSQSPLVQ
# Procedure, shortened: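 Readout is reporter mRNA induction: RNA reverse-transcribed, PCR-amplified, FAM-labelled, HpaI-cut and resolved by capillary electrophoresis. Transiently transfected HepG2 cells carrying exogenous NR–Gal4 chimeras were dosed for 24 h; activity fitted upward relative to DMSO.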
# [14] = BSK_3C_Proliferation: Cell Proliferation Assessment in the BioMAP Diversity Plus: 3C Assay (AID 2283006); conditions: primary human endothelial cells (HUVEC)
# Procedure, shortened: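 Cells (human umbilical vein endothelial, sub-confluent) receive test chemical; after 48 h they are fixed in 10% trichloroacetic acid, stained with 0.1% SRB and read at 560 nm. Activity is referenced to DMSO, fitting increases and decreases.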
# [15] = molecular target: Peroxisome proliferator-activated receptor gamma (Homo sapiens) (UniProt P37231); assay: ATG_PPARg_TRANS: Attagene TRANS-FACTORIAL HepG2 Assay for human Peroxisome Proliferator-activated Receptor-gamma (PPARg) (AID 2283007; active means hit-call score of the fitted dose curve at least 0.9, where 1 is the maximum)
# Peroxisome proliferator-activated receptor gamma (Homo sapiens), sequence (P37231 whole entry, looked up, the tested form may be a part): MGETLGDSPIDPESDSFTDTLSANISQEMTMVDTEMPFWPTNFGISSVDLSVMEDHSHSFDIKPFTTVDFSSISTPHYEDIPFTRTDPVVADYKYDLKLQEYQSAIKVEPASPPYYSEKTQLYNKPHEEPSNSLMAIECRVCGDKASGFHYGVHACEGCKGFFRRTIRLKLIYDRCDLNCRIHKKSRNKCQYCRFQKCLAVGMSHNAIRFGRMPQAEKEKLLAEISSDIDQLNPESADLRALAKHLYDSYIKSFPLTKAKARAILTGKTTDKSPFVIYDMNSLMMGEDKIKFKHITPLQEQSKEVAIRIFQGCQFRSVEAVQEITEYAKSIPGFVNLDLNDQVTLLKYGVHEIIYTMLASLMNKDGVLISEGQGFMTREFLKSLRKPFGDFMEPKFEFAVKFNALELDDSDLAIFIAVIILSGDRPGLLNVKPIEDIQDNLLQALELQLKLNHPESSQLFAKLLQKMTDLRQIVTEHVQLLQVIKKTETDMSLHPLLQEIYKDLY
# Procedure, shortened: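 Read-out: reporter mRNA induction, detected by fluorescence after RT-PCR and capillary electrophoresis. Transiently transfected human HepG2 liver cells carrying a chimeric NR-Gal4 construct were dosed for 24 h; activity was fitted upward relative to DMSO.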
# [16] = molecular target: Nuclear receptor subfamily 1 group I member 2 (Homo sapiens) (UniProt O75469); assay: ATG_PXR_TRANS: Attagene TRANS-FACTORIAL HepG2 Assay for human Pregnane X Receptor (PXR) (AID 2283008; active means hit-call score of the fitted dose curve at least 0.9, where 1 is the maximum)
# Nuclear receptor subfamily 1 group I member 2 (Homo sapiens), sequence (O75469 whole entry, looked up, the tested form may be a part): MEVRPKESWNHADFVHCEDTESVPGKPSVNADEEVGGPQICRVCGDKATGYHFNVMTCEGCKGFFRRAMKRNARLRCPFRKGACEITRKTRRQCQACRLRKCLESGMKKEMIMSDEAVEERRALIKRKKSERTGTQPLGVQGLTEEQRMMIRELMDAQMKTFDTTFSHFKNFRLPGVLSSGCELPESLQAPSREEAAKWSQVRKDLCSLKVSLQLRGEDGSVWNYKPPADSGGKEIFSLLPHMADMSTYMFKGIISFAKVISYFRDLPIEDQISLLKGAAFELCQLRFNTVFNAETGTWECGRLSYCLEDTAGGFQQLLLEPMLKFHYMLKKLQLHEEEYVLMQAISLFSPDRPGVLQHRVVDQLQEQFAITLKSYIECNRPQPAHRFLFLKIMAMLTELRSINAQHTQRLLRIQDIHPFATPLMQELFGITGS
# Procedure, shortened: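 Trans-factorial format: exogenous NR-Gal4 fusion activity, not endogenous factor, in transfected human HepG2 liver cells. After 24 h dosing, RNA isolated, reverse-transcribed, amplified and resolved by capillary electrophoresis; induction scored versus DMSO.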
# [17] = molecular target: human Retinoic Acid Receptor gamma (RARg), RARG (gene 5916) (UniProt P13631); assay: ATG_RARg_TRANS: Attagene TRANS-FACTORIAL HepG2 Assay for human Retinoic Acid Receptor gamma (RARg) (AID 2283009; active means hit-call score of the fitted dose curve at least 0.9, where 1 is the maximum)
# human Retinoic Acid Receptor gamma (RARg), RARG (gene 5916), sequence (P13631 whole entry, looked up, the tested form may be a part): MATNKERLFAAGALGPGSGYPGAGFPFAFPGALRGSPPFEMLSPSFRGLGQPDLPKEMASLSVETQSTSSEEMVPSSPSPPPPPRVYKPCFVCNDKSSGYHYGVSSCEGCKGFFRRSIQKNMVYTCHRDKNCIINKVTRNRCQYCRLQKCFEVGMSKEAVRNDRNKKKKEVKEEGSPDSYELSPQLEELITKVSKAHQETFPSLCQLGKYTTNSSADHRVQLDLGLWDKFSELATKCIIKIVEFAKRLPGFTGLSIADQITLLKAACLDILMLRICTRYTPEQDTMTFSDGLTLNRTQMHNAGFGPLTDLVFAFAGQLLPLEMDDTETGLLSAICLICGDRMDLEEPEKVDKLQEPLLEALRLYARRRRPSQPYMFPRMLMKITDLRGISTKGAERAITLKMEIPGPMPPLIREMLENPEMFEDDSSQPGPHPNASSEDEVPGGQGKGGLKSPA
# Procedure, shortened: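 TRANS format measured activity of exogenous NR-GAL4 fusion (RARg) in transfected HepG2 liver cells after 24 h dosing. Induced reporter RNA was detected by RT-PCR/capillary electrophoresis fluorescence, analysed in the positive direction against DMSO.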
# [18] = molecular target: Cellular tumor antigen p53 (Homo sapiens) (UniProt P04637); assay: ATG_p53_CIS: Attagene CIS-FACTORIAL HepG2 Assay for human p53 Transcription Factor (AID 2282994); conditions: HepG2 p53 cis-element reporter, Attagene mRNA; actives raise or lower the signal
# Cellular tumor antigen p53 (Homo sapiens), sequence (P04637 whole entry, looked up): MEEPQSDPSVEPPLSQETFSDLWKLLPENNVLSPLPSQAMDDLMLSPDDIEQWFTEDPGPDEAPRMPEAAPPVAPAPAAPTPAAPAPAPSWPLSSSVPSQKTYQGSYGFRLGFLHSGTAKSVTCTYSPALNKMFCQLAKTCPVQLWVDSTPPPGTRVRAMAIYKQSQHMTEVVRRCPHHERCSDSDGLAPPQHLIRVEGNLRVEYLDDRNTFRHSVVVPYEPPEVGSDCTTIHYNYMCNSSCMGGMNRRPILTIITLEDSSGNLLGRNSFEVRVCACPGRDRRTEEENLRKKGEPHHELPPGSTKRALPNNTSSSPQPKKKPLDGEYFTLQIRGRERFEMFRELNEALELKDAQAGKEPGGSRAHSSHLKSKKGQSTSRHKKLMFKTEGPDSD
# Procedure, shortened: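 Read-out: reporter mRNA by RT-PCR plus capillary electrophoresis with fluorescence detection. Human HepG2 liver cells carried transfected multi-reporter cis-element constructs, dosed 24 h. Gain or loss of signal fitted bidirectionally against DMSO control.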
# [19] = molecular target: Retinoic acid receptor alpha (Homo sapiens) (UniProt P10276); assay: ATG_RARa_TRANS: Attagene TRANS-FACTORIAL HepG2 Assay for human Retinoic Acid Receptor alpha (RARa) (AID 2283005; active means hit-call score of the fitted dose curve at least 0.9, where 1 is the maximum)
# Retinoic acid receptor alpha (Homo sapiens), sequence (P10276 whole entry, looked up, the tested form may be a part): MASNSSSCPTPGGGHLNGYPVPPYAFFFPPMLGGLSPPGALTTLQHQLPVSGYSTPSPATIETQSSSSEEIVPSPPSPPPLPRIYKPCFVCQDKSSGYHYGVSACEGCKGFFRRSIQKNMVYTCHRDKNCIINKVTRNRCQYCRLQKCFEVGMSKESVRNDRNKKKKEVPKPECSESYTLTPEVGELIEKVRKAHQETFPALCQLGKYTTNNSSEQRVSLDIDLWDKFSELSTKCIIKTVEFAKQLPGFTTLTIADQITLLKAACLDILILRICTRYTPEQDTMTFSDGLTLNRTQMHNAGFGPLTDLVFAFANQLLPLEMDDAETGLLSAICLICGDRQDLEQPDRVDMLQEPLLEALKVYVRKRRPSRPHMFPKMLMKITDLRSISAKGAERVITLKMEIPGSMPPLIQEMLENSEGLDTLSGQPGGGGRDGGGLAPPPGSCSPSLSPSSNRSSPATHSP
# Procedure, shortened: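 HepG2 cells transiently transfected with multiple reporter units expressing chimeric RARα-GAL4 fusion, with GAL4-UAS-driven reporters. After 24 h compound exposure, reporter mRNA induction quantified by RT-PCR and capillary electrophoresis with fluorescent labeling; gain-of-signal fitted relative to DMSO control.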
structure (smiles),measurement,setting,value
O=S(=O)(OCCOC(F)(F)F)C(F)(F)F,outcome,[1],inactive
same,outcome,[2],inactive
same,outcome,[3],inactive
same,outcome,[4],inactive
same,outcome,[5],inactive
same,outcome,[6],inactive
same,outcome,[7],inactive
same,outcome,[8],inactive
same,outcome,[9],inactive
same,outcome,[10],inactive
same,outcome,[11],inactive
same,outcome,[12],inactive
same,outcome,[13],inactive
same,outcome,[14],inactive
same,outcome,[15],inactive
same,outcome,[16],inactive
same,outcome,[17],inactive
Nc1ccc(Oc2cccc(Oc3ccc(N)cc3)c2)cc1,outcome,[2],inactive
same,outcome,[3],inactive
same,AC50,[4],26.5 µM (active)
same,AC50,[5],24.9 µM (active)
same,AC50,[18],26.7 µM (active)
same,outcome,[10],inactive
same,AC50,[15],5.29 µM (active)
same,AC50,[16],22.1 µM (active)
C=C(C)C(=O)OCC(F)(F)C(F)(F)C(F)(F)F,outcome,[2],inactive
same,outcome,[3],inactive
same,outcome,[4],inactive
same,outcome,[5],inactive
same,outcome,[18],inactive
same,outcome,[6],inactive
same,outcome,[7],inactive
same,outcome,[8],inactive
same,outcome,[9],inactive
same,outcome,[10],inactive
same,outcome,[11],inactive
same,outcome,[12],inactive
same,outcome,[13],inactive
same,outcome,[19],inactive
same,outcome,[14],inactive
same,outcome,[15],inactive
same,outcome,[16],inactive
[Co],outcome,[2],inactive
same,outcome,[3],inactive
same,outcome,[4],inactive
same,outcome,[18],inactive
same,outcome,[19],inactive
same,outcome,[15],inactive
same,AC50,[16],22.1 µM (active)
same,outcome,[17],inactive
O=S(=O)(O)C(F)(F)C(F)(F)C(F)(F)C(F)(F)C(F)(F)C(F)(F)C(F)(F)F,outcome,[1],inactive
same,outcome,[2],inactive
same,outcome,[3],inactive
same,AC50,[4],42.6 µM (active) and 30.3 µM (active)
same,outcome,[5],inactive
same,outcome,[18],inactive
same,outcome,[6],inactive
same,outcome,[7],inactive
same,outcome,[8],inactive
same,outcome,[9],inactive
same,AC50,[10],21.7 µM (active) and 24.7 µM (active)
same,outcome,[12],inactive
same,outcome,[13],inactive
same,outcome,[19],inactive
same,outcome,[14],inactive
same,AC50,[15],33.4 µM (active) and 33.2 µM (active)
same,AC50,[16],33.5 µM (active)
same,outcome,[16],inactive
same,outcome,[17],inactive
COC(=O)C1CCC(C(=O)OC)CC1 (centres undefined),outcome,[2],inactive
same,outcome,[3],inactive
same,AC50,[4],163 µM (active)
same,outcome,[4],inactive
same,outcome,[5],inactive
same,outcome,[10],inactive
same,outcome,[11],inactive
same,outcome,[13],inactive
same,outcome,[15],inactive
same,outcome,[16],inactive
same,outcome,[17],inactive
Nc1ccc(S(=O)(=O)Nc2nccs2)cc1,outcome,[1],inactive
same,outcome,[2],inactive
same,outcome,[3],inactive
same,outcome,[4],inactive
same,outcome,[5],inactive
same,outcome,[10],inactive
same,outcome,[11],inactive
same,outcome,[15],inactive
same,outcome,[16],inactive
same,outcome,[17],inactive
CCC(=O)OCCc1ccccc1,outcome,[1],inactive
same,outcome,[2],inactive
same,outcome,[3],inactive
same,outcome,[4],inactive
same,outcome,[5],inactive
same,outcome,[18],inactive
same,outcome,[16],inactive
CCCCOCCOCCOC(=O)CCCCC(=O)OCCOCCOCCCC,outcome,[1],inactive
same,outcome,[2],inactive
same,outcome,[3],inactive
same,outcome,[4],inactive
same,outcome,[5],inactive
same,outcome,[6],inactive
same,outcome,[7],inactive
same,outcome,[8],inactive
same,outcome,[9],inactive
same,AC50,[10],37.7 µM (active)
same,outcome,[11],inactive
same,outcome,[12],inactive
same,outcome,[19],inactive
same,outcome,[14],inactive
same,outcome,[15],inactive
same,outcome,[16],inactive
same,outcome,[17],inactive

# — PubChem BioAssay (EPA / NIEHS)
